High-throughput results from PubChem BioAssay.
DT40 TDP1 no CPT = qHTS for Inhibitors of human tyrosyl-DNA phosphodiesterase 1 (TDP1): qHTS in cells in absence of CPT. DT40 Tdp1-/- hTDP1 cells, no CPT, ATP luminescence, 48 h. Potency, µM (top dose mostly 46.2 µM), usual class: inhibitors. 420,000 compounds, 15% hits; note: nearly all actives have a fitted effect of over 55% in size
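Stably hTDP1-transfected Tdp1-null chicken DT40 cells were treated with library compounds minus camptothecin and grown for at least 48 hr at 37 °C, after which cellular ATP was quantified by luminescence.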
MCF10A rereplic = induces DNA re-replication in MCF 10a normal breast cells; MCF 10A DNA re-replication, Hoechst nuclear intensity, 48 h; Potency, µM (series often up to 46.1 µM), most hits filed as activators; 350,000 compounds, 2.9% hits; note: nearly all actives have a fitted effect of over 50% in size
SW480 rerep = induces DNA re-replication in SW480 colon adenocarcinoma cells. SW480 DNA re-replication, Hoechst DNA content imaging, 48 h. Potency, µM (top dose mostly 46.1 µM), hits mostly activators. 340,000 compounds, 1.8% hits; note: nearly all actives have a fitted effect of over 55% in size
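Readout is total intensity of Hoechst-stained nuclei, excited at 405 nm and collected at 500-530 nm. Compound treatment lasted 48 hr at 37 C in 5% CO2 before staining.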
IL-1B inflam inh = blocks inflammasome-driven IL-1 beta release. THP-1 LPS/ATP IL-1B secretion, AlphaLISA, 16 h; hits give low values. activity change, % at 57.5 µM. 360,000 compounds, 4.7% hits. AID 743279; in the data active = activity change below about -50%; inconclusive = mostly about -30% to -49%
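Secreted IL-1B measured by AlphaLISA bead assay after 16 h compound exposure of THP-1 cells; compounds (final up to 57.5 uM) added 1 h before LPS (250 ng/mL) and ATP (1.25 mM) stimulation; lower signal means less secretion.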
Chronic BCR inh = blocks chronic active B-cell receptor signaling; 340,000 compounds, 0.05% hits; ABC-DLBCL IkBa-CBG/CBR reporter, luminescence ratio, 4 h; Potency, µM (highest dose often 46.1 µM), actives largely listed as inhibitors; AID 493014; active = well fitted inhibition curve with a large enough effect in the signal ratio, with a control signal flat, not every such curve was filed as active; inconclusive = small, poorly fitted or top-dose-only effect, or effect the other way, or a change in a side signal; the % refers to the signal ratio
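TMD8 human ABC-DLBCL cells with doxycycline-inducible IκBα–green luciferase fusion and unfused red luciferase, in 0.5% FBS medium; compounds up to 46 uM, 4 h at 37C. Green/red luminescence ratio, filter-overlap corrected, fitted to concentration-response curves.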
TDP1 cell CPT = DT40-hTDP1 cell growth loss with CPT | chicken DT40 Tdp1-/-;hTDP1 cells + 20 nM CPT, ATP luminescence, 48 h | Potency, µM (series often up to 46.2 µM), actives largely listed as inhibitors | 420,000 compounds, 12% hits | AID 686979; note: nearly all actives have a fitted effect of over 55% in size
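Chicken DT40 Tdp1-/- cells stably complemented with human TDP1 were seeded at 400 cells/well in medium containing 20 nM camptothecin, exposed to pin-transferred compounds, and grown at 37 °C for at least 48 hr. Viability was read as ATP luminescence.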
A number is an active result. Compounds with a hit are over-represented: about 19% of the library has one in this group of screens. Unless noted, calls come from the whole dose curve; as a rule, active = well fitted curve in the direction sought with a large enough effect; inconclusive = small, poorly fitted or top-dose-only effect, or another doubt; inactive = no such curve, though single readings can be large; an effect the other way counts as inactive or inconclusive.

`O=C(CCNC(=O)C1CCN(S(=O)(=O)c2ccc(F)cc2)CC1)NC1CC1` gave DT40 TDP1 no CPT inactive, MCF10A rereplic inactive, SW480 rerep inactive, IL-1B inflam inh inactive, Chronic BCR inh inactive and TDP1 cell CPT inactive.
`CN1C(=O)N(CC(=O)NCc2ccc(Cl)cc2Cl)C(=O)C12CCCCC2` gave DT40 TDP1 no CPT inactive, MCF10A rereplic inactive, SW480 rerep inactive, IL-1B inflam inh -54, Chronic BCR inh inactive and TDP1 cell CPT inactive.
For CCn1c(SCc2nc(-c3cccs3)no2)nnc1-c1c[nH]c2ccccc12 the results were DT40 TDP1 no CPT 23µM, MCF10A rereplic inconclusive, SW480 rerep inconclusive, IL-1B inflam inh inactive, Chronic BCR inh inactive and TDP1 cell CPT inconclusive.
CC(C)CSc1nnc2c3ccccc3n(C)c2n1 was read as DT40 TDP1 no CPT inconclusive, MCF10A rereplic inconclusive, SW480 rerep inactive, IL-1B inflam inh inactive, Chronic BCR inh inconclusive and TDP1 cell CPT inactive.
For COc1ccc(CC(=O)N(Cc2ccccc2)c2ccc(C)cc2)cc1S(=O)(=O)N1CCOCC1 the results were DT40 TDP1 no CPT 16.4µM, MCF10A rereplic inactive, SW480 rerep inactive, IL-1B inflam inh inactive, Chronic BCR inh inactive and TDP1 cell CPT 18.4µM.
For Cc1c(NC=C(C#N)C#N)c(=O)n(-c2ccccc2)n1C the results were DT40 TDP1 no CPT inactive, MCF10A rereplic inactive, SW480 rerep inactive, IL-1B inflam inh inactive, Chronic BCR inh inactive and TDP1 cell CPT inactive.
Screening COc1ccc(C(=O)CCC(=O)Nc2cc(C)ccc2C)cc1 returned DT40 TDP1 no CPT inactive, Chronic BCR inh inactive and TDP1 cell CPT inactive.
`CCOC(=O)c1c(NC(=O)C2=C(C)NC(=S)NC2c2ccc(F)cc2F)sc(C)c1C` (centres undefined) gave DT40 TDP1 no CPT inconclusive, MCF10A rereplic inconclusive, SW480 rerep inconclusive, IL-1B inflam inh inconclusive, Chronic BCR inh inactive and TDP1 cell CPT inconclusive.
`COc1ccccc1NC(=O)Nc1nc(C(N)Cc2ccc(Cl)cc2)cs1` (centres undefined) gave DT40 TDP1 no CPT 23µM, IL-1B inflam inh inactive and TDP1 cell CPT 9.2µM.
Screening CCCN1CCC(=NNc2ccc(S(=O)(=O)N(CC)CC)cc2[N+](=O)[O-])CC1 returned DT40 TDP1 no CPT 2.6µM, MCF10A rereplic inactive, SW480 rerep inconclusive, IL-1B inflam inh inactive, Chronic BCR inh inconclusive and TDP1 cell CPT 2.1µM.
For O=C(COc1cccnc1[N+](=O)[O-])N1N=C(c2ccc(Cl)cc2)CC1c1ccco1 (centres undefined) the results were DT40 TDP1 no CPT 2.91µM, MCF10A rereplic inactive, SW480 rerep inactive, IL-1B inflam inh inactive, Chronic BCR inh inactive and TDP1 cell CPT inconclusive.
For CCN1CCN(c2ncnc3scc(-c4ccc(OC)cc4)c23)CC1 the results were DT40 TDP1 no CPT inactive, MCF10A rereplic inactive, SW480 rerep inactive, IL-1B inflam inh inactive, Chronic BCR inh inconclusive and TDP1 cell CPT inactive.
O=[N+]([O-])c1cccnc1N1CCC(c2cc(-c3ccc(Cl)cc3)n[nH]2)CC1 was read as DT40 TDP1 no CPT 21µM, MCF10A rereplic inconclusive, SW480 rerep inconclusive, IL-1B inflam inh -85, Chronic BCR inh inconclusive and TDP1 cell CPT 21µM.
For COC(CNS(=O)(=O)c1ccc(Cl)cc1)c1ccccc1 (centres undefined) the results were DT40 TDP1 no CPT inactive, MCF10A rereplic inactive, SW480 rerep inactive, IL-1B inflam inh inactive, Chronic BCR inh inactive and TDP1 cell CPT inactive.
For CN(c1cccc(NC(=O)CN(c2ccc(C34CC5CC(CC(C5)C3)C4)cc2)S(C)(=O)=O)c1)S(C)(=O)=O the results were DT40 TDP1 no CPT 21µM, MCF10A rereplic inactive, SW480 rerep inactive, IL-1B inflam inh inactive, Chronic BCR inh inactive and TDP1 cell CPT 18µM.
`CCOc1ccc(CCN2C(=O)C(=O)N([C@@H](CC(C)C)CN3CCC[C@@H]3CN3C(=O)C(=O)NC[C@@H]3Cc3ccccc3)C[C@@H]2CC(C)C)cc1` gave DT40 TDP1 no CPT 23µM, MCF10A rereplic inconclusive, SW480 rerep inconclusive, IL-1B inflam inh inconclusive and TDP1 cell CPT inconclusive.
Screening COc1cc(OC)c2c(OC)c(-c3ccc4c(c3)OCO4)c(=O)oc2c1 returned DT40 TDP1 no CPT inactive and TDP1 cell CPT inactive.
For CCOC(=O)c1c(-c2ccc(OC)cc2)oc2c1C(OC(C)=O)CCC2 (centres undefined) the results were DT40 TDP1 no CPT 21µM, IL-1B inflam inh inactive and TDP1 cell CPT inconclusive.
Nc1ccc(-c2nc3ccc(-c4nc5ccccc5o4)cc3[nH]2)cc1 was read as DT40 TDP1 no CPT 8.2µM, MCF10A rereplic 3.98µM, SW480 rerep 4.47µM, IL-1B inflam inh inactive, Chronic BCR inh inconclusive and TDP1 cell CPT 14.6µM.
For COC(=O)[C@]12CCCCC=C1N(Cc1ccco1)C(=O)[C@H](CC(=O)NCc1ccc(C)o1)C2 the results were DT40 TDP1 no CPT inconclusive, IL-1B inflam inh inactive and TDP1 cell CPT inconclusive.
For Cc1ccc(C(=O)N(Cc2cc3cccc(C)c3nc2N(C)C)CC2CCCO2)cc1 (centres undefined) the results were DT40 TDP1 no CPT inactive and TDP1 cell CPT inactive.
For COc1ccc(N2CCN(C(=O)CCc3c(C)nc4c(-c5ccccc5)c(C)nn4c3C)CC2)cc1 the results were DT40 TDP1 no CPT 18.4µM and TDP1 cell CPT 23.1µM.
Screening N#Cc1c(N2CCN(C(=O)c3ccccc3Cl)CC2)nc(-c2ccccc2)c2c1CCCC2 returned DT40 TDP1 no CPT inactive, MCF10A rereplic inconclusive, SW480 rerep inactive, IL-1B inflam inh -57.8, Chronic BCR inh inactive and TDP1 cell CPT inactive.
CC1Cn2cc(C(=O)Nc3cccc(C(F)(F)F)c3)c(=O)c3c(Cl)ccc(c32)O1 (centres undefined) was read as DT40 TDP1 no CPT inactive and TDP1 cell CPT inactive.
For CCOC(=O)c1cccc(NC(=O)Nc2cc(OC)ccc2OC)c1 the results were DT40 TDP1 no CPT inconclusive, MCF10A rereplic inconclusive, SW480 rerep inactive, IL-1B inflam inh inactive, Chronic BCR inh inactive and TDP1 cell CPT inconclusive.
For COc1cccc(N2CCN(C(=O)c3cccc(S(=O)(=O)N4CCCC4)c3)CC2)c1 the results were DT40 TDP1 no CPT inconclusive, IL-1B inflam inh inactive and TDP1 cell CPT inactive.
For COc1ccc(-c2onc(C)c2-c2cscn2)c(O)c1 the results were DT40 TDP1 no CPT inactive, MCF10A rereplic inactive, SW480 rerep inactive, IL-1B inflam inh inactive, Chronic BCR inh inconclusive and TDP1 cell CPT inactive.
